Where “and” joins values, the source holds several entries; their conditions need not be identical. Identical values can stand only once.
Assays:
Type in all cases: functional
[1] = biological target: Solute carrier family 2, facilitated glucose transporter member 1 (Homo sapiens) (UniProt P11166); assay: ST_JUDE_LEISH: Cytotoxicity at 2uM final concentration against transgenic Leishmania Mexicana promastigotes LmGLUT1 that are glucose transport deficient and complemented with the human glucose transporter GLUT1. Activity is measured by DNA content using SYBR green in vitro
[2] = biological target: Hexose transporter 1 (Plasmodium falciparum) (UniProt O97467); assay: ST_JUDE_LEISH: Cytotoxicity at 2uM final concentration against transgenic Leishmania Mexicana promastigotes LmPfHT that are glucose transport deficient and complemented with the Plasmodium falciparum hexose transporter. Activity is measured by DNA content using SYBR green in vitro
[3] = biological target: Glucose transporter (Leishmania mexicana) (UniProt O61059); assay: ST_JUDE_LEISH: Cytotoxicity at 2uM final concentration against transgenic Leishmania Mexicana promastigotes LmGT2 that are glucose transport deficient and complemented with the L. Mexicana glucose transporter 2. Activity is measured by DNA content using SYBR green in vitro

Solute carrier family 2, facilitated glucose transporter member 1 (Homo sapiens), sequence (P11166 whole entry): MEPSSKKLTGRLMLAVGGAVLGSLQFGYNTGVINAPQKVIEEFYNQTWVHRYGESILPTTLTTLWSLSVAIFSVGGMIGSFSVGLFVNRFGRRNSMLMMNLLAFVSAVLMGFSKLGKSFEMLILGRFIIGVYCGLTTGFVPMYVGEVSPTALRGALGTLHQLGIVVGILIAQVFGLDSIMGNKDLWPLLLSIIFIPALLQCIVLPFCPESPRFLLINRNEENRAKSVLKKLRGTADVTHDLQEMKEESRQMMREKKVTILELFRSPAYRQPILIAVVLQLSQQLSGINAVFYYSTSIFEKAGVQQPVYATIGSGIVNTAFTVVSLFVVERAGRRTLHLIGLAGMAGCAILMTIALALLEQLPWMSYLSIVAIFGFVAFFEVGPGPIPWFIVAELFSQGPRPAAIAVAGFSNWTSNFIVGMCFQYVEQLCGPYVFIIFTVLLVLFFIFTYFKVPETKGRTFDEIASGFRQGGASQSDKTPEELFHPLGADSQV

SMILES	inhibition [1]	inhibition [2]	inhibition [3]
COc1cc(C2CCCCC2)c(OC)cc1CC1c2cc(O)c(Cl)cc2CCN1C (stereo not given)	3.83%	-0.22%	12.9%
O=C(c1ccc(Cl)cc1)N1CCOC(CCN2CCC(c3ccccc3)CC2)(c2ccc(Cl)c(Cl)c2)C1 (stereo not given)	0.85%	-0.89%	-0.89%
CCN(CC)CCNc1ccnc2[nH]c3ccc(Cl)cc3c12	1.19%	-0.21%	-0.03%
N#Cc1ccc(N2CCN(C(=O)c3cccc(-c4noc(C(F)(F)F)n4)c3)CC2)nc1	0.27%	0.91%	-0.23%
N#Cc1ccc(N2CCN(Cc3ccc(-c4ccc(-c5nc6ccccc6[nH]5)s4)cc3)CC2)nc1	6.79%	6.18%	2.59%
O=C(/C=C/c1ccc(Cl)c(Cl)c1)NCCCCCN1CCCN(C(=S)Nc2cccc(Cl)c2)CC1	0.6%	-0.74%	0.17%
CCOc1ccc(-c2nonc2NC(=O)c2ccccc2)cc1OCC	4.72%	2.09%	3.26%
CCCC1(NC[C@@H](O)[C@H](Cc2ccccc2)NC(=O)c2cc(NCC)cc(N3CCCCS3(=O)=O)c2)CCCCC1	-0.81%	0.97%	4.36%
CN(CCCN(C)c1cc(NC(=O)c2ccc(F)cc2)ccn1)Cc1cccc(O)c1	-1.12%	-0.11%	-0.03%
Cc1cccc2nc(-c3cccc(-c4ccc(NC(=O)Cc5ccc[n+]([O-])c5)cc4)c3)[nH]c12	0.18%	1.16%	0.56%
CN(C)c1ccc(-c2csc(C(=O)NC3CCCCN(CCC(C)(C)C)C3)c2)cc1 (stereo not given)	2.51%	2.15%	0.68%
Cc1[nH]c(C)c(-c2ccc(Oc3ccccc3)cc2)c(=O)c1Br	1.44%	1.17%	-0.53%
O=C(O[C@@H]1CN[C@H](C#Cc2cc3ncnc(Nc4ccc5c(cnn5Cc5cccc(F)c5)c4)c3s2)C1)N1CCCC1	1.37%	0.19%	-1.8%
CC1C(c2cccc(Cl)c2)OCC(C)(C)N1C(=O)CCN1CCCCC1 (stereo not given)	-1.47%	-0.69%	-1.56%
CCNC(=O)NC1CCN(Cc2c(-c3cccs3)nc3ccccc3c2C(=O)N[C@@H](C)C2CCCCC2)CC1	2.27%	0.77%	-0.86%
CN1CCN(CCNc2c3ccccc3nc3ccc4ccccc4c23)CC1	18.8%	17%	12.5%
CCc1ccc(NC(=O)C=NNC(=N)N)cc1	1.51%	1.46%	1.17%
O=C(CCC1CCCC1)N(Cc1ccc(-c2ccc(CNCCc3ccccc3)cc2)cc1)C1CCCNC1 (stereo not given)	-0.19%	1.6%	0.14%
CCOC(=O)c1ccc(NC(=O)c2ccccc2C(=O)O)cc1	0.53%	1.23%	-0.02%
O=C(NCC1CCN(CCN2CCC(c3cn(CCO)c4ccccc34)CC2)CC1)c1ccc(-c2ccc(C(F)(F)F)cc2)cc1	4.27%	5.41%	3.71%
CC(=O)Nc1ncc(C(=O)Nc2cccc(-c3ccc(-c4nc5ccccc5[nH]4)cc3)c2)s1	1.69%	1.26%	1.08%
Clc1ccc(Nc2nc(NCc3ccccc3)nc(N/N=C/c3ccccn3)n2)cc1	83.7%	83.5%	77.6%
CCOc1cc(NC(=O)Nc2ccnc3ccccc23)cc(OC)c1	12.6%	10.5%	7.94%
COc1ccc(C=Cc2cc(=N)c3ccccc3[nH]2)cc1	3.18%	2.77%	0.89%
COC(=O)c1cccc(CNCc2cccc(-c3ccc(-c4nc5cccc(C)c5[nH]4)s3)c2)c1	1.43%	0.6%	0.69%

SMILES	inhibition [1]	inhibition [2]	inhibition [3]
CN(C)c1ccc(-c2csc(C(=O)NCC3CCN(Cc4cccc(C(F)(F)F)c4)C3)c2)cc1 (stereo not given)	7.22%	6.1%	9.26%
CC(C)NCc1cccc(-c2ccc(NC(=O)c3ccc(F)cc3)cc2)c1	3.19%	3.2%	-0.76%
CCCCSc1nc2c(c(=O)n1Cc1ccco1)C1(CCCCC1)Cc1ccccc1-2	0.71%	1.36%	1.89%
COc1cc(NC(=O)CCCCCCCCN2CCN(C)CC2)c2ncccc2c1	1.29%	-0.26%	0.86%
SC(=Nc1ccc2c(c1)OCCO2)NN=Cc1ccccn1	-0.28%	-0.16%	8.54%
CC(=O)Nc1nc(C(=O)Nc2ccc(-c3cccc(-c4nc5ccccc5[nH]4)c3)cc2)cs1	1.93%	2.85%	0.42%
CCNc1cc(C(=O)N[C@@H](Cc2ccccc2)[C@H](O)CNC(C)(C)Cc2cccc(Cl)c2)cc(N2CCCCS2(=O)=O)c1	5.21%	1.94%	6.82%
COc1ccc(Oc2ccc(-c3c(O)cc(C)nc3C)cc2)cc1	2.96%	3.75%	1.27%
Cc1cc(C(=O)Nc2ccc(-c3nc4ccccc4[nH]3)cc2)ccc1[N+](=O)[O-]	3.49%	1.97%	-1.54%
Cc1cc(C)cc(OCC(O)CN(CCN2CCOCC2)C(=O)Nc2ccc(Br)cc2)c1 (stereo not given)	12.2%	9.85%	13.4%
O=C(NC1CCN(CCC[C@]2(c3ccc(Cl)c(Cl)c3)CCCN(C(=O)c3ccccc3)C2)CC1)c1ccc(F)cc1	3.29%	2.13%	2.74%
Cc1ccc(NC(=O)NC2CCN(CCCCCNC(=O)/C=C/c3ccc(Cl)c(Cl)c3)CC2)cc1C	-0.29%	-0.57%	-1.51%
COc1cc(-c2ccc(-c3cnc(N)nc3OC)[nH]2)cc(OC)c1OC	5.61%	5.42%	2.7%
CN1CCN(c2ccnc3ccc(NC(=O)Nc4ccc5c(c4)CCCC5=O)cc23)CC1	0.37%	1.11%	1.66%
COc1ccc2c(NN=Cc3ccccc3)ccnc2c1	1.36%	-2.08%	-1.04%
C=C(C)CSc1nc2c(c(=O)n1Cc1ccco1)C1(CCCCC1)Cc1ccccc1-2	3.67%	3.16%	4.72%
CCCCCCCn1c2c(c(=N)c3c1CCC3)CCCC2	92%	90.8%	80.1%
O=C(Nc1cncc(NC(=O)c2ccc(Cl)c(Cl)c2)c1)c1ccc(Cl)c(Cl)c1	2.62%	2.96%	-0.68%
COc1ccc2c(-c3ccccc3)noc2c1	0.37%	0.1%	1.42%
CCC(CC)(Cc1ccccc1)NC(=O)[C@H](CC1CCCCC1)Nc1ccc(C#N)c2ccccc12	-1.5%	-0.75%	-0.23%
CCN(CC)c1ccc(C(c2ccc(N(CC)CC)cc2)c2cccc([N+](=O)[O-])c2)cc1	15.2%	13.8%	11.1%
Oc1cccc(-c2nc3cc(C4=NC5CCCCC5N4)ccc3[nH]2)c1 (stereo not given)	3.58% and 0.07%	3.97% and -1.13%	2.39% and 0.63%
CCOc1ccc2[nH]c(C)cc(=NN=Cc3ccccc3F)c2c1	4%	4.47%	3.86%
CC1CN(C(=O)c2sc3ccccc3c2Cl)CC(C)O1 (stereo not given)	-2.33%	0.96%	0.74%
O=C(/C=C/c1ccc(Cl)c(Cl)c1)NCCCCCN1CCC(NC(=O)Nc2ccc(Br)cc2)CC1	-0.66%	-0.06%	-0.46%

SMILES	inhibition [1]	inhibition [2]	inhibition [3]
N=C(NCCCCC1CCCCC1)c1cccc(C(=N)NCCCCC2CCCCC2)n1	0.33%	0.98%	0.14%
N#Cc1ccc(CN2CCC(Oc3ccc(NC(=O)c4ccccc4)cc3Cl)CC2)cc1	0.83%	-1.16%	1.28%
CC(=O)Nc1cccc(Nc2nccc(Nc3ccc(Oc4ccccc4)cc3)n2)c1	1.64%	2.76%	-0.82%
Nc1nc(N)c2cc3ccc(OCc4ccccc4)cc3nc2n1	12.2%	9.05%	6.89%
O=C(Nc1ccc(Cl)cc1)Nc1cccc(CCNCc2ccccc2)c1	0.95%	0.57%	1.38%
Cc1cc(N[C@@H](CC(C)C)C(=O)NC2CCCC2)nc(NCC2CCCCC2)n1	3.95%	3.89%	0.25%
CN(C)c1ccc(N2C(N)=NC(N)=NC23CCCC3)cc1	-0.69%	-0.9%	-3.85%
Cc1cc(Nc2ccc3c(c2)CCC3)n2ncnc2n1	0.63%	0.55%	0.55%
COc1ccc2nc3cc(Cl)ccc3c(Nc3ccc(C(=O)O)cc3)c2c1	5.95%	-1.31%	0.06%
CN1CCN(c2ccnc3ccc(NC(=O)c4ccc(Cl)c(Cl)c4)cc23)CC1	-1.88%	0.68%	0.97%
CC(=O)c1cccc2c(NC(=O)Nc3ccc4nccc(N5CCN(C)CC5)c4c3)cccc12	7.67%	6.04%	7.35%
Cc1cccc2nc(-c3cccc(-c4ccc(NC(=O)c5ccncc5)cc4)c3)[nH]c12	2.81%	2.24%	2%
CC1(C)N=C(N)N=C(N)N1CCc1ccccc1	11.6%	7.56%	8.45%
Cc1[nH]c(C)c(-c2ccc(OCCn3cnc(Cl)c3Cl)cc2)c(=O)c1Br	-1.35%	-0.56%	-0.52%
Cc1cccc2nc(-c3ccc(-c4ccc(CNCCN5CCNCC5)cc4)s3)[nH]c12	2.77%	3.12%	3.22%
CC(=O)Nc1ncc(C(=O)Nc2cccc(-c3ccc(-c4nc5cc(C(F)(F)F)ccc5[nH]4)cc3)c2)s1	2.37%	0.89%	-0.63%
Cc1c(CCC#N)c(NCc2ccccc2)n2c(nc3ccccc32)c1C#N	1.13%	0.53%	-0.97%
CCCc1cc(=O)[nH]c(-n2nc(C)cc2NC(=O)c2cc3ccccc3o2)n1	12.6%	13.1%	4.77%
COc1ccc2nccc([C@@H](O)CN3CCC(NCc4cc5cc(OC(F)(F)F)ccc5[nH]4)CC3)c2c1	9.94%	10.4%	3.79%
CCOc1c(Br)cc(Br)cc1CNCCCCNc1nc2ccccc2[nH]1	3.08%	2.4%	3.2%
Nc1ncc(-c2ccc3ncccc3c2)c(N)n1	0.18%	0.97%	1.18%
COc1ccc2ncc(Cl)c(N3CCC(CCNCc4ccc5c(n4)NC(=O)CS5)CC3)c2c1	2.36%	0.92%	3.01%
CCCc1cc(OCCCOc2ccccc2)ccc1OCCCON1C(=N)N=C(N)NC1(C)C	20.6%	26.8%	14%
c1ccc(CCNCc2ccc(-c3ccc(CNCc4ccc5c(c4)OCO5)cc3)nc2)cc1	2.48%	-1.05%	1.81%
CCC(C(C)C)n1ccc2c3c(N)nc(N)nc3ccc21 (stereo not given)	81.6%	84.6%	66.6%
